Screening results: PubChem, National Center for Advancing Translational Sciences (NCATS)
The list is not random: actives were taken first. Their share in the collection is about 7%.
IL1B secr inh = inflammasome signaling inhibition, IL-1 beta readout | hit rate 4.7% among 360,000 | THP-1 LPS/ATP IL-1B secretion, AlphaLISA, 16 h; hits give low values | activity change, % at 57.5 µM; in the data active = activity change below about -50%; inconclusive = mostly about -30% to -49%; note: % is set by controls: 0 for no effect and ±100 for the full control effect
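THP-1 cells pretreated 1 hr with compounds (up to 57.5 uM final), then stimulated with LPS (250 ng/mL final) plus ATP (1.25 mM final); secreted IL-1B measured by AlphaLISA after 16 hr, decreased signal indicating inhibition.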
ATXN viability = viability counter-screen for ATXN expression inhibitors | AID 651635 | S2 cells (HEK-293 line with an ATXN2-luciferase reporter) viability, CellTiter-Fluor protease fluorescence, 24 h | hit rate 0.49% among 400,000 | Potency, µM (highest dose often 56.7 µM), usual class: cytotoxic; note: potency is the fitted concentration of half-maximal effect; nearly all actives have a fitted effect of over 40% in size
DRD3 antagonist = D3 dopamine receptor (human) antagonism; P35462; D3R cells, DiscoveRx beta-arrestin luminescence, antagonist mode; hits give low values; max response, negative = inhibition, %; hit rate 2.5% among 360,000; in the data active = max response below about -50%; inconclusive = no clear call, values can overlap the other calls; note: % is set by controls: 0 for no effect and ±100 for the full control effect
Target sequence (P35462 whole entry, looked up): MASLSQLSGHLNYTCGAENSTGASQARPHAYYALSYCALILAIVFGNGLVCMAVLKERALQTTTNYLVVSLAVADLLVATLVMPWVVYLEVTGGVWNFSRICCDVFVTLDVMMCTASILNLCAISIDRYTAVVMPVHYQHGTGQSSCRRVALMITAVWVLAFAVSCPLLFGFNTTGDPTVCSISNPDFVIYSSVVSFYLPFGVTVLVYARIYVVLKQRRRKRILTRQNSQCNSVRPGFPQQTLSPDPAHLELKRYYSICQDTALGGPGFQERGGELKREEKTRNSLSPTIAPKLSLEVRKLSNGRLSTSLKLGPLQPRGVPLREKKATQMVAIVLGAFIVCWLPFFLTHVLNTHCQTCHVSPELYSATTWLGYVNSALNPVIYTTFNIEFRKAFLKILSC
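Cells expressing the human receptor were seeded at 1500 cells/well, incubated overnight at 37 degrees C in 5% CO2, then exposed to library compounds with dopamine controls for 90 minutes at 37 degrees C before luminescent detection.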
ATXN2 expr inh = ATXN2 expression inhibition; HEK-293 ATXN2-luciferase reporter, luminescence, 24 h; Potency, µM (highest dose often 57 µM), without a hit: top-dose activity change, negative = inhibition, actives largely listed as inhibitors; hit rate 0.72% among 360,000; AID 1745845; note: potency is the fitted concentration of half-maximal effect; % is set by controls: 0 for no effect and ±100 for the full control effect; nearly all actives have a fitted effect of over 55% in size
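ATXN2-luciferase reporter cells (luciferase flanked by upstream and downstream ATXN2 gene portions) were treated 24 h at 37 °C with compounds at up to 57 uM. SteadyGlo luminescence gave expression; GF-AFC fluorescence gave viability.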
Integrin act MD = activates integrin-mediated alleviation for muscular dystrophy. Potency, µM (doses to about 38.3 µM), inactives show top-dose activation, most hits filed as activators. alpha7betagal myoblasts, beta-gal FDG fluorescence, 48 h. hit rate 0.064% among 350,000. AID 624291;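 note: potency is the fitted concentration of half-maximal effect; 100% = response of the positive control SU9516; nearly all actives have a fitted effect of over 60% in size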
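alpha7betagal+/- myoblasts (passage 13, 250/well) treated 48 h at 37C with compounds at 1:260 dilution of DMSO stock. Lysed, then beta-galactosidase activity read as FDG fluorescence (ex 480/em 540) after 30 min, with pre-read for autofluorescence.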
D3 ag = activates the human D3 dopamine receptor; P35462; D3R DiscoveRx beta-arrestin cells, luminescence, 90 min; max activation, %; hit rate 0.58% among 410,000; AID 652048; in the data active = max activation above about 30%; note: 0% is about no effect
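Cells at 1500/well, incubated overnight, then treated with pinned compounds (dopamine as control) for 90 min at 37 degrees C. DiscoveRx reagent added for 30 - 60 minutes at room temperature; luminescence read.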
An asterisk follows results filed as active; i = inactive; ? = inconclusive; / = not tested or not shown; [ ] = another dose, or the depositor's remark. Unless noted, calls come from the whole dose curve; as a rule, active = well fitted curve in the direction sought with a large enough effect; inconclusive = small, poorly fitted or top-dose-only effect, or another doubt; inactive = no such curve, though single readings can be large; an effect the other way counts as inactive or inconclusive.

SMILES | IL1B secr inh | ATXN viability | DRD3 antagonist | ATXN2 expr inh | Integrin act MD | D3 ag
O=S1(=O)CC=C(CSC(=S)NC2CCS(=O)(=O)C2)C1 (stereo not drawn) | -97* | ? | 3 | -7% | -44% | 3
O=C(Nc1ccc(OC(F)(F)F)cc1)c1ccc(S(=O)(=O)N2CCOCC2)o1 | -51* | i | 16 | -35% | 24% | -9
CCN1CCCC1CNC(=O)c1cc([N+](=O)[O-])c(N(C)C)cc1OC (stereo not drawn) | 33 | i | -103* | 20% | 4% | -28
Cn1c(CN2CCCC2)nc2cc(NC(=O)Nc3ccccc3)ccc21 | -21 | i | -103* | 39% | 13% | -13
COC(=O)C1=C(CS(=O)(=O)c2ccc(OC)cc2)NC(=O)NC1c1ccccc1 (stereo not drawn) | 10 | i | -13 | 8% | -7% | 5
O=c1oc2ccccc2n1CCc1ccccc1 | 11 | i | 0 | 9% | 17% | -3
COc1ccc(C(C(=O)NCc2ccccc2)N(C(=O)c2snc(C(N)=O)c2N)c2ccccc2OC)cc1OC (stereo not drawn) | 0 | i | 3 | -1% | 10% | -6
C[C@H](NC(=O)c1ccco1)C(=O)N1CCCC1 | -8 | i | -8 | -11% | 28% | -2
COc1ccccc1S(=O)(=O)CC(O)COc1ccc(F)cc1Cl (stereo not drawn) | -62* | i | -19 | -26% | -186% | -44
O=c1cc2nc(-c3cccs3)nc(SCCOc3ccc(Cl)cc3)n2[nH]1 | / | / | / | / | / | -2
C(=C\c1ccccc1)/CN1CCN(C(c2cc3ccccc3o2)c2nnnn2C2CCCC2)CC1 (stereo not drawn) | -20 | i | -98* | 5% | / | -9
Cc1ccc(S(=O)(=O)N(CC(=O)NCCC2=CCCCC2)Cc2ccccc2F)cc1 | -1 | i | -74* | 3% | -34% | 6
CCOCCCNC(=O)C(C)NS(=O)(=O)c1ccc(C)cc1 (stereo not drawn) | 4 | i | -11 | 3% | 10% | 1
NNC(=S)NC1CCCCCCCCCCC1 | 0 | i | -28 | / | 7% | -13
CCNc1nc(SC(C)C(=O)Nc2ccccc2)nc(N(C)C)n1 (stereo not drawn) | -16 | ? | -2 | 0% | -35% | -13
COc1ccc(-n2c(CCc3ccccc3)nnc2SCC(=O)c2ccc(Cl)cc2)cc1 | ? | ? | 23 | ? | -8% | -4
COc1ccc(N2CCN(CCOc3ccc4c(C)cc(=O)oc4c3)CC2)cc1 | -3 | i | -51* | -1% | 16% | -17
C/C(=N\NC(=O)c1ccc(O)cc1)c1cccc(NC(=O)c2ccccc2C)c1 | -7 | i | -11 | 24% | -7% | 0
COc1ccc(C2C(C#N)=C(N)N(c3ccccc3)C3=C2C(=O)CCC3)cc1Cn1cc([N+](=O)[O-])cn1 (stereo not drawn) | -74* | i | -21 | -10% | 7% | 2
COCc1cc(=O)[nH]c(SCCS(=O)(=O)c2ccc(C)cc2)n1 | -12 | i | 3 | -18% | -25% | 3
CN[C@@H](C)C(=O)NC[C@H]1O[C@@H](n2cnc3c(=O)[nH]c(N)nc32)[C@H](O)[C@@H]1O | 16 | i | 6 | 2% | / | 13
COc1cc2c(cc1CNC[C@H]1O[C@@H](n3ccc(N)nc3=O)[C@H](O)[C@@H]1O)OCO2 | 18 | ? | 2 | 10% | 3% | 5
COc1ccc(CC(=O)N2CCC(C)(C(=O)NS(=O)(=O)C3CC3)C2)cc1OC (stereo not drawn) | 23 | i | 8 | 16% | / | 3
COc1ccc(S(=O)(=O)N2CCN(c3ccccc3)CC2)cc1-c1noc(C)n1 | / | / | / | / | / | 5
CC(C)NC(=O)NC(=O)CSc1ccc(S(=O)(=O)N2CCCC2)cn1 | 2 | i | 4 | -9% | 5% | -2
SMILES | IL1B secr inh | ATXN viability | DRD3 antagonist | ATXN2 expr inh | Integrin act MD | D3 ag
O=C(CCCOc1ccccc1)N1CCCCC1 | -11 | i | -5 | 11µM* | 4% | 3
COc1ccc(NC(=O)Nc2cc(C)cc(C)c2)cn1 | -2 | i | 5 | 22% | ? | 5
Nc1ccc(-c2cc3ccccc3oc2=O)cc1 | -18 | / | -29 | 0.28µM* | 1% | -8
CN1CCN(CCNC(=O)c2ccc3nc(-c4ccc(F)cc4)c(-c4ccc(F)cc4)nc3c2)CC1 | -53* | ? | -1 | ? | -81% | 3
CN(C)CCNS(=O)(=O)c1ccc(N2CCN(c3ccc(F)cc3)CC2)c([N+](=O)[O-])c1 | -73* | ? | -15 | -15% | -51% | 2
CC(=O)Nc1nonc1NC(=O)CSc1nc2ccccc2o1 | 12 | i | 14 | -1% | -1%[7.66 µM] | -2
CCOC(=O)C1=C(N)OC(C)=C(C#N)C1c1ccco1 (stereo not drawn) | -21 | i | 15 | 4% | -2% | 3
COc1ccc(NC(=O)N2CCc3c(sc4c3CCCC4)C2c2ccccc2OC)cc1 (stereo not drawn) | / | / | / | / | / | -17
COc1ccc(-c2cc(NC=O)c3ncc(-c4ccc(C(C)=O)cc4)n3c2)cc1OC | -70* | ? | 20 | -29% | / | 13
Cc1ccc(C)c(-n2cc(-c3ccc(Cl)cc3)nc2SCC(=O)NC2CCS(=O)(=O)C2)c1 (stereo not drawn) | 0 | i | 9 | -7% | 15% | 1
Cc1ccccc1CN(C)CCc1ccccn1 | 9 | i | -13 | -28% | 43% | -6
C=CCn1c(SCC(=O)c2[nH]c(C)c(C(=O)OCC)c2C)nc2scc(-c3ccc(OC)c(OC)c3)c2c1=O | -8 | / | -15 | 28µM* | 19% | -4
Cc1n[nH]c(C)c1CCCCOc1ccccc1 | 21 | i | -3 | -9% | -32% | -4
Cc1cccc(C(=O)N2CCC(=O)N(C(COCc3cccc(C(F)(F)F)c3)Cc3ccccc3)CC2)c1 (stereo not drawn) | ? | 32µM* | 2 | 0% | -4% | 6
Cc1nnsc1C(=O)N1CCC(C(=O)c2ccccc2)CC1 | 11 | i | -5 | -30% | 4% | -3
O=C(CN(c1ccccc1F)S(=O)(=O)c1ccccc1)N1CCCCCC1 | ? | i | -12 | -17% | -18% | 1
O=C(Nc1cccnc1Cl)c1ccc(=O)oc1 | -4 | i | -11 | 1% | -16% | -20
N#C/C(=C\c1ccccn1)c1ccccn1 | -94* | ? | ? | 8% | -43% | 11
